Screens: PubChem BioAssay, National Center for Advancing Translational Sciences (NCATS)
This is a sample that favours compounds with a hit; in the whole collection about 3.2% have one here.
TsaE inh: YjeE (TsaE) inhibition, E. coli | actives 0.05% (n = 71,000) | purified YjeE enzyme, qHTS inhibition assay | P0AF67 | Potency, µM | AID 605
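Fluorescence polarization of a BODIPY Texas Red–ADP probe (2 uM) bound to purified YjeE (10 uM) was read after 15 min room-temperature incubation with compounds. Loss of polarization marks inhibitors; ADP serves as titrated control.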
ERK AVP inh: inhibitors of vasopressin-stimulated ERK signaling pathway | HEK293-V1b, vasopressin-stimulated pERK AlphaScreen | Potency, µM (highest dose often 57.5 µM), for the others: top-dose activity, negative = inhibition, usual class: inhibitors | actives 0.99% (n = 72,000) | AID 995; note: potency is the fitted concentration of half-maximal effect; % is set by controls: 0 for no effect and ±100 for the full control effect; nearly all actives have a fitted effect of over 55% in size
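qHTS, compounds titrated on V1b-expressing HEK293 cells. Preincubation 30 min at 37C, vasopressin 25 nM for 5 min, lysis 10 min, bead incubation 5 hr at room temperature.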
Tau fil binding: binders of human tau filaments | P10636 | actives 2% (n = 71,000) | Potency, µM (highest dose often 57.1 µM), for the others: top-dose activity change, negative = inhibition | AID 596 | recombinant tau filaments, thioflavin S fluorescence, 15 h; filaments grown with octadecylsulfate alongside compound;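 note: potency is the fitted concentration of half-maximal effect; % is set by controls: 0 for no effect and ±100 for the full control effect; actives lower thioflavin S fluorescence by blocking filaments or displacing dye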
Target sequence (P10636 whole entry, looked up): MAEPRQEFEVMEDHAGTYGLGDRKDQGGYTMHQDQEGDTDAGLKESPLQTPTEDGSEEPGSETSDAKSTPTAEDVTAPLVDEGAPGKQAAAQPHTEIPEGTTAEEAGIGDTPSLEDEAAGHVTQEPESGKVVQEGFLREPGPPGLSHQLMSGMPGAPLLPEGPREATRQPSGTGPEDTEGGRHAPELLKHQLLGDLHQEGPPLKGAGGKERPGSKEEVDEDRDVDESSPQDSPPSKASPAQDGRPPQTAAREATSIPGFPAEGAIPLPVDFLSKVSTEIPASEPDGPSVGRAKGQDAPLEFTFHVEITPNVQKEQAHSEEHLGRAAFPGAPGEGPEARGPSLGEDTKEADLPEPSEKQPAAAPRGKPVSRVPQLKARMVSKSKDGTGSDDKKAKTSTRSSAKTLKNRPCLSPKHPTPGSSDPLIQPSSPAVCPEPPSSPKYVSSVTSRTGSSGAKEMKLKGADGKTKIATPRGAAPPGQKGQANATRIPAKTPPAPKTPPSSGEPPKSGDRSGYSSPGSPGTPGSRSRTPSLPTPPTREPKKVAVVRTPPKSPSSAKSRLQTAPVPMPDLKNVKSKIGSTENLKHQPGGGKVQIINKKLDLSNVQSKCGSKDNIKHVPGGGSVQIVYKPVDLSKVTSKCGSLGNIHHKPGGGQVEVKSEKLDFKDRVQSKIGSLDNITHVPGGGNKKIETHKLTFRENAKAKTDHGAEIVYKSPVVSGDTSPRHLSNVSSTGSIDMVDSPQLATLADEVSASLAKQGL
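Recombinant tau protein (human, 1 uM final) plus 30 uM ODS in HEPES pH 7.4 with NaCl, DTT and thioflavine S. Compound present from the start; fluorescence at 510 nm after 15 h, 37 C.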
p53ts 32C kill: cytotoxicity in p53ts cells at permissive temperature; H1299-p53A138V at 32C, ATP luminescence viability, 24 h; Potency, µM (top dose mostly 46.1 µM), without a hit: at the highest dose activity change, negative = cytotoxicity, usual class: cytotoxic; AID 924; actives 0.93% (n = 130,000);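 note: potency is the fitted concentration of half-maximal effect; 0% = DMSO and -100% = full killing by reference compound; nearly all actives have a fitted effect of over 55% in size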
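Viability by ATPlite luminescence after 24 h compound treatment (up to 46 uM) at the permissive 32C. Cells are H1299 carrying p53 A138V. Scale runs from DMSO basal to 100 uM tamoxifen as full kill; AC50 from Hill fits.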
Pol III holo inh: DNA polymerase III holoenzyme inhibition | Potency, µM (series often up to 57.1 µM), inactives show top-dose activity change, negative = inhibition | reconstituted DNA polymerase III holoenzyme replication, biochemical | actives 0.25% (n = 71,000); note: potency is the fitted concentration of half-maximal effect; % is set by controls: 0 for no effect and ±100 for the full control effect
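Reconstituted *E. coli* holoenzyme (0.35 nM Pol III, 1 nM beta, 154 nM SSB, 2 nM primase) was preincubated with compound for 15 min at RT. Synthesis on 1.4 nM ssM13Gori ran 35 min, then was stopped with PicoGreen/EDTA and read as dsDNA fluorescence.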
p53ts 39C tox: cytotoxicity in p53ts cells at nonpermissive temperature; H1299-p53A138V viability at 39C, ATP luminescence, 24 h; Potency, µM (series often up to 46.1 µM), for the others: at the highest dose activity change, negative = cell killing, most hits filed as cytotoxic; AID 902; actives 1.5% (n = 130,000); note: potency is the fitted concentration of half-maximal effect; % is set by controls: 0 for no effect and ±100 for the full control effect; nearly all actives have a fitted effect of over 55% in size
Numbers without * were called inactive; i = inactive; ? = inconclusive; / = no result given; ! = repeats disagree; [ ] = remark or other dose. Calls come from the whole dose curve; as a rule, active = well fitted curve in the direction sought with a large enough effect; inconclusive = small, poorly fitted or top-dose-only effect, or another doubt; inactive = no such curve, though single readings can be large; an effect the other way counts as inactive or inconclusive.

SMILES	TsaE inh	ERK AVP inh	Tau fil binding	p53ts 32C kill	Pol III holo inh	p53ts 39C tox
COc1ccc2c(c1)OC/C(=C/c1ccc(O)c(O)c1)C2=O	/	-1%	/	-9%	/	3%
Cc1ccc(-n2ncc3c(N4CCCCCC4)ncnc32)cc1C	/	/	/	10µM*	/	?
COc1ccc(C(=O)Nc2cccc(OC)c2)cc1	i	-15%	3%	10µM*	-3%	13µM*
COc1ccc2c(c1)c1nnc(SCC(=O)N3C(C)CCCC3C)nc1n2C (stereo not given)	i	?	13µM*	-19%	-6%	-18%
CC(C)(C)Cn1nc(-c2ccc(Cl)cc2)c2c(N)ncnc21	i	16µM*	-23%	-3%	-3%	-24%
CCN(CCN(C)C)C(=O)C1CCN(S(=O)(=O)c2c(C)noc2/C=C/c2ccccc2F)CC1	/	/	/	-21%	/	13µM*
CC1CCc2c(cc(-c3ccccc3)n2-c2ccc(C(=O)NC(C)C)cc2)C1 (stereo not given)	/	/	/	44%	/	16µM*
O=C(Nc1nc2c(s1)CCCC2)c1cccs1	i	6%	-1%	10µM*	-4%	10µM*
COc1ccc(O)c(C(=O)CC(=O)c2ccccc2)c1	i	22%	?	10µM*	3%	13µM*
O=C(Nc1ccc2nn(-c3ccccc3)nc2c1)c1ccc2c(c1)OCCO2	i	16µM*	269%	-30%	-2%	-21%
Cc1ccc(-n2nc3ccc(N)cc3n2)cc1	i	1%	13µM*	7.9µM*	-3%	7.9µM*
CCCn1c(-c2ccc(OC)cc2)nc2nc3ccccc3nc21	i	5%	-25%	4%	-6%	6%
COc1ccc(NC(=O)c2oc3ccccc3c2NC(=O)Cc2ccc(F)cc2)c(OC)c1	/	/	/	2%	/	?
Cc1ccc(-n2ncc3c(N4CCN(C)CC4)ncnc32)cc1Cl	/	/	/	-7%	/	?
Cc1ccccc1CN1C(=O)c2ccccc2Sc2ccc(C(=O)NC3CCCC3)cc21	/	/	/	6%	/	-9%
CC(=O)c1cc(C(=O)Nc2cc(C)cc(C)c2)c2ccccn12	/	/	/	-14%	/	-3%
Cc1cn2c(=O)cc(COC(=O)c3cccc(NC(=O)c4ccc(C(C)(C)C)cc4)c3)nc2s1	/	/	/	2.5µM*	/	3.2µM*
COc1ccc(NS(=O)(=O)c2ccc3[nH]c4c(c3c2)CCCCCC4)cc1	/	/	/	30%	/	?
CCN(CC)c1nc(C#N)cc(-c2ccc(OC)cc2)n1	i	363%	13µM*	-2%	-1%	5%
CCOC(=O)c1ccc(NC(=O)c2cccc(S(=O)(=O)N3CCOCC3)c2)cc1	i	5µM*	-8%	?	-2%	-11%
COc1ccc2nc3cc(Cl)ccc3c(Nc3ccc(O)c(CN4CCN(C)CC4)c3)c2c1	i	-11%[11.5 µM]	0.25µM*	2%[9.22 µM]	5µM*	8%[9.22 µM]
Cc1cc(N2CCCCC2)nc2ccc(NC(=O)c3cccc(Cl)c3)cc12	/	/	/	10%	/	0%
CC1CCCN(C(=O)CSc2c3c(nc4cc(Cl)ccc24)CCCC3)C1 (stereo not given)	/	/	/	25µM*	/	?
Cc1cc(C)c(OCC(=O)N(Cc2ccc(N(C)C)cc2)Cc2ccco2)c(C)c1	/	/	/	?	/	-14%
COc1ccc2c(=O)c3c(=O)n(Cc4ccco4)c(-c4ccccc4)nc3oc2c1	i	-26%	2.5µM*	20%	-11%	-3%
SMILES	TsaE inh	ERK AVP inh	Tau fil binding	p53ts 32C kill	Pol III holo inh	p53ts 39C tox
CCOC(=O)NC(=O)CSc1nc(C)cc(C)c1C#N	i	-18%	-16%	5µM*	-5%	6.3µM*
CCc1ccc2nc(N3CCC(C(=O)O)CC3)sc2c1	/	/	/	6.3µM*	/	6.3µM*
NC(=O)c1ccc[n+]([C@@H]2OC(COP(=O)([O-])OP(=O)(O)OCC3OC(n4cnc5c(N)ncnc54)C(OP(=O)(O)O)C3O)C(O)C2O)c1 (stereo not given in full)	/	-4%	/	17%	/	32%
C[C@H](N=C(NC#N)Nc1ccncc1)C(C)(C)C	i	?	?	/	-6%	/
CCCCn1c(NCc2ccccc2O)nc2ccccc21	i	25µM*	4%	-1%	1%	-12%
Oc1ccc2[nH]ccc2c1	i	-29%	20µM*	2%	-2%	14%
CCOC(=O)c1ccccc1NC(=O)N1CCOc2ccc(Cl)cc21	/	/	/	9%	/	-9%
O=C(c1cc2ccc3cccnc3c2[nH]1)N1CCN(c2ccc(Cl)cc2)CC1	/	/	/	-4%	/	-21%
COc1ccc(-c2coc3cc(O)ccc3c2=O)cc1	i	-6%	32µM*	?	-29%	?
CCc1ccccc1NC(=O)c1cc(-c2ccc(Cl)s2)nc2ccccc12	/	/	/	?	/	10µM*
N#Cc1ccsc1NC(=O)CSc1ncnc2ccccc12	i	-6%	20µM*	10%	0%	-17%
CCCNc1ncnc2c1c(-c1ccccc1)cn2-c1ccccc1	/	/	/	-7%	/	-14%
CCC(C)NC(=O)c1cnn(-c2cccc(F)c2)c1-n1cccc1 (stereo not given)	/	/	/	-3%	/	-10%
COc1ccc2cc(C(=O)NCc3ccco3)c(=Nc3ccc(C(=O)O)cc3)oc2c1	i	28%	4%	-7%	-8%	2%
COc1ccc(NC(=O)C2CCCNC2)cc1OCC(C)C (stereo not given)	i	-1%	25µM*	-11%	1%	3%
CCN1C(=O)CC(N2CCN(c3ccc(Cl)cc3)CC2)C1=O (stereo not given)	i	6%	3%	-7%	-1%	-1%
Cc1cc(=O)n2[nH]c(-c3ccc(F)cc3)nc2n1	i	3%	0%	13µM*	-12%	10µM*
Cc1sc2ncnc(Sc3nnnn3-c3ccc(Cl)cc3)c2c1C	i	93%	13%	10µM*	-6%	5µM*
O=C(NCCc1ccccc1Cl)c1ccc2c(c1)nc1n2CCCCC1	/	/	/	4µM*	/	2.5µM*
Cc1ccc(CNC(=O)Cn2cc(S(=O)(=O)Cc3ccccc3F)c3ccccc32)cc1	/	/	/	-30%	/	/
Cc1cc(NC(=O)c2ccc(NC(=O)CCS(=O)(=O)c3cccs3)cc2)ccc1Br	/	/	/	-3%	/	?
Cc1nc2c(C(=O)NC(C)c3ccccc3)cnn2c(C)c1Cc1ccccc1 (stereo not given)	/	/	/	?	/	20µM*
CC(CNC(=O)Cn1c(-c2cccs2)cc2ccccc21)c1ccccc1 (stereo not given)	/	/	/	-10%	/	/
